Laboratory results: PubChem BioAssay (EPA / NIEHS)
Inconclusive results are not listed. The source made the active and inactive calls. Rule for the calls: active = hit-call score of the fitted dose curve at least 0.9, where 1 is the maximum; inconclusive = response in the unintended direction; inactive = score below 0.9.

experiment: ATG_XTT_Cytotoxicity: Cytotoxicity Assessment in the Attagene TRANS-FACTORIAL HepG2 Assay (AID 2283584);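 for AC50: cells exposed to compound for 24 h before reading; active means loss of viability signal versus DMSO baseline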
Outline: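 XTT readout of cell number in transfected HepG2 cells, 24 h post-dosing; DMSO serves as negative control and baseline, with activity taken as loss of viability signal.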

Row | Structure (SMILES) | outcome | AC50
1 | CC(C)(C)C(=O)C=Cc1ccc(Cl)cc1 | inactive | 
2 | c1ccc(CNCc2ccccc2)cc1 | inactive | 
3 | CCOC(=O)c1ccccc1C(=C1C=C(Br)C(=O)C(Br)=C1)c1cc(Br)c(O)c(Br)c1 | inactive | 
4 | C=CC(=O)OCCOC1C2CCC1C1CC=CC12 (stereo unspecified) | inactive | 
5 | CCOc1nc(F)cc2nc(S(=O)(=O)Nc3c(Cl)cccc3C(=O)OC)nn12 | inactive | 
6 | O=[N+]([O-])c1ccc(CO)cc1 | inactive | 
7 | O=c1c2ccccc2oc2ccccc12 | inactive | 
8 | Nc1ccc(Oc2ccc(N)c(N)c2)cc1 | inactive | 
9 | COC(=O)c1sccc1S(N)(=O)=O | inactive | 
10 | COCCCOCCCOC | inactive | 
11 | C1=CCCC1 | inactive | 
12 | OCCNCc1ccccc1 | inactive | 
13 | C[Si](C)(C)O[Si](O)(O)O | inactive | 
14 | CC1(C)S[C@@H]2[C@H](NC(=O)COc3ccccc3)C(=O)N2[C@H]1C(=O)O | inactive | 
15 | CCCCCCCCCCc1ccccc1 | inactive | 
16 | CC(C)(C)C1CCCCC1=O (stereo unspecified) | inactive | 
17 | C=C[Si](OC(C)=O)(OC(C)=O)OC(C)=O | inactive | 
18 | CCCC(C)CCC(C)=O (stereo unspecified) | inactive | 

Row | Structure (SMILES) | outcome | AC50
19 | C#CC1(O)CC[C@H]2[C@@H]3CCC4=CCCC[C@@H]4[C@H]3CC[C@@]21C (stereo partly specified) |  | 42.3 µM (active)
20 | O=C1CCC(=O)N1Cl | inactive | 
21 | COc1c2ccoc2cc2oc(=O)ccc12 | inactive | 
22 | Cc1cnc(NC(=O)C2=C(O)c3ccccc3S(=O)(=O)N2C)s1 | inactive | 
23 | Cc1cc(C)c(C)c(O)c1 | inactive | 
24 | CC(=O)OCC(C)OC(C)=O (stereo unspecified) | inactive | 
25 | C[Si](C)O[Si](C)(C)O[Si](C)(C)O[Si](C)C | inactive | 
26 | Cc1ccc2oc(=O)ccc2c1 | inactive | 
27 | CCCCCCCCCCCCCCCCCC#N | inactive | 
28 | CC(C)C(=O)C(C)C | inactive | 
29 | O=S(=O)(O)c1cc(S(=O)(=O)O)c2ccc3c(S(=O)(=O)O)cc(S(=O)(=O)O)c4ccc1c2c43 | inactive | 
30 | COC=O | inactive | 
31 | O=CC1CC1 | inactive | 
32 | CC(=O)C=CC1C(C)=CCC(C)C1(C)C (stereo unspecified) | inactive | 
33 | Cc1ccc(C2OC[C@@H]3OC(c4ccc(C)cc4)O[C@H]([C@H](O)CO)[C@@H]3O2)cc1 (stereo partly specified) | inactive | 
34 | c1ccc2c(c1)ccc1ncccc12 | inactive | 
35 | C=C(C)[C@@H]1CCC2=CCC[C@@H](C)[C@]2(C)C1 | inactive | 
36 | CCCCCCOC(=O)C(C)CC (stereo unspecified) | inactive | 
